{"source": "PubChem BioAssay", "key": {"[1]": {"assay": "LFS_MB_P medulloblastoma growth inhibition, cell-based, chromothripsis tumors, cisplatin or BGB combos (AID 1671449);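 note: cells exposed for 96 hours; 0% = vehicle DMSO and 100% = killing by high DMSO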", "details": "LFS_MB_P medulloblastoma cells"}, "[2]": {"assay": "HDN33 neuroblastoma growth inhibition, cell-based, chromothripsis tumors, cisplatin or BGB combos (AID 1671450);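 note: cells exposed to compound for four days; 0% = vehicle DMSO and 100% = cell killing by high DMSO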", "details": "HDN33 neuroblastoma cells, stronger effect = higher value"}, "[3]": {"assay": "ICB984 medulloblastoma cell growth inhibition, synergistic combos for chromothripsis tumors, cisplatin or BGB combos (AID 1671451; call rule not given here;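 note: cells exposed for 96 hours before readout; 0% = vehicle DMSO and 100% = killing by high DMSO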)", "details": "ICB984 medulloblastoma cells, drug combinations, stronger effect = higher value"}, "[4]": {"assay": "LFS_MB_1R medulloblastoma cell growth inhibition, synergistic combos for chromothripsis tumors, cisplatin or BGB combos (AID 1671452);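 note: cells exposed for 96 hours before readout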", "details": "LFS_MB_1R medulloblastoma cells, stronger effect = higher value"}, "[5]": {"assay": "HTB85 osteosarcoma cell growth inhibition, synergistic combos for chromothripsis tumors, BGB or cisplatin IC20 combos (AID 1671453);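 note: cells exposed for 96 hours before readout; 0% = vehicle DMSO and 100% = high DMSO killing control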", "details": "HTB85 osteosarcoma cells, drug combinations, stronger effect = higher value"}, "[6]": {"assay": "CRL2098 osteosarcoma cell growth inhibition, synergistic combos for chromothripsis tumors, BGB or cisplatin IC20 combos (AID 1671454);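 note: cells exposed for 96 h before readout; 0% = vehicle DMSO and 100% = killing by high DMSO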", "details": "CRL2098 osteosarcoma cells, drug combinations, stronger effect = higher value"}, "[7]": {"assay": "HD-MB03 medulloblastoma cell growth inhibition, synergistic combos for chromothripsis tumors, BGB or cisplatin IC20 combos (AID 1671455; in the data active = inhibition above about 83%;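 note: 0% = vehicle DMSO and 100% = high DMSO as cytotoxic control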)", "details": "HD-MB03 medulloblastoma cells, stronger effect = higher value"}, "[8]": {"assay": "UWB1.289 ovarian carcinoma cell growth inhibition, synergistic combos for chromothripsis tumors, BGB or cisplatin combos (AID 1671456);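 note: cells exposed to compound for four days; 0% = vehicle DMSO and 100% = killing by high DMSO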", "details": "UWB1.289 ovarian carcinoma cells, stronger effect = higher value"}, "[9]": {"assay": "LFS_MB_2R medulloblastoma cell growth inhibition, synergistic combos for chromothripsis tumors, cisplatin combos (AID 1671457);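 note: cells exposed to compound for four days before readout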", "details": "LFS_MB_2R medulloblastoma cells, stronger effect = higher value"}, "[10]": {"assay": "MDA-MB-436 breast carcinoma cell growth inhibition, synergistic combos for chromothripsis tumors, BGB or cisplatin combos (AID 1671458; call rule not given here;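 note: cells exposed for 96 hours; 0% = vehicle DMSO and 100% = killing by high DMSO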)", "details": "MDA-MB-436 breast carcinoma growth inhibition, drug combinations, stronger effect = higher value"}, "[11]": {"assay": "UWB1.289_BRCA1 ovarian cancer growth, cell-based, BGB or cisplatin combinations (AID 1671459)", "details": "UWB1.289 BRCA1 ovarian carcinoma, drug combinations, stronger effect = higher value"}, "[12]": {"assay": "human astrocyte viability loss, single and combined drugs, cytotoxicity control for chromothriptic childhood tumor combination screen, cell-based, BGB or cisplatin IC20 combos (AID 1671460);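 note: cells exposed to compounds for 96 hours before viability readout; 0% = vehicle and 100% = killing control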", "details": "Human astrocytes, drug combinations, stronger effect = higher value"}, "[13]": {"assay": "growth inhibition of BT084 medulloblastoma cells, cell-based, ICGC_MB145, cisplatin and BGB IC40 combos (AID 1671461);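 note: cells exposed to drugs for 96 hours; 0% = vehicle DMSO and 100% = high DMSO full killing control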", "details": "drug combinations, stronger effect = higher value"}, "[14]": {"assay": "growth inhibition of RCMB18 medulloblastoma cells, cell-based, cisplatin and BGB IC40 combos (AID 1671462);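 note: cells exposed to compound for four days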", "details": "stronger effect = higher value"}, "[15]": {"assay": "growth inhibition of CRL1545 osteosarcoma cells, cell-based, cisplatin and BGB IC20 combos (AID 1671464);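 note: cells exposed to compound for 96 hours before readout; 0% = vehicle DMSO and 100% = high DMSO killing control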", "details": "stronger effect = higher value"}, "[16]": {"details": "measured here: combination with BGB IC40, at 0.05 µM"}, "[17]": {"details": "measured here: with BGB IC20 combination, at 0.5 µM"}, "[18]": {"details": "measured here: with cisplatin IC20 combination, at 0.5 µM"}, "[19]": {"details": "measured here: combination with cisplatin, at 0.5 µM"}, "[20]": {"details": "measured here: combination with cisplatin, at 5 µM"}}, "note": "The source made the active and inactive calls. Cut-off read from the data, not from the text of the source, unless noted: active = inhibition above about 80%; inactive = the rest.", "data": [{"smiles": "C=C1CCC(O)CC1=CC=C1CCCC2(C)C1CCC2C(C)C=CC(C)C(C)C", "note": "(stereo not drawn)", "values": [{"measurement": "inhibition", "setting": "[1]; at 0.5 µM, stronger effect = higher value", "value": "-12.3% (inactive)"}, {"measurement": "inhibition", "setting": "[1]; measured here: combination with BGB IC20, at 0.005 µM", "value": -24.6, "unit": "%"}, {"measurement": "inhibition", "setting": "[1]; measured here: combination with BGB IC40, at 0.005 µM", "value": -11.2, "unit": "%"}, {"measurement": "inhibition", "setting": "[1]; [16]", "value": -19.6, "unit": "%"}, {"measurement": "inhibition", "setting": "[1]; measured here: combination with cisplatin, at 0.5 µM, stronger effect = higher value", "value": -17.3, "unit": "%"}, {"measurement": "inhibition", "setting": "[1]; measured here: combination with cisplatin, at 5 µM, stronger effect = higher value", "value": -80.9, "unit": "%"}, {"measurement": "inhibition", "setting": "[2]; BGB combo, at 5 µM", "value": -2.75, "unit": "%"}, {"measurement": "inhibition", "setting": "[2]; at 0.5 µM", "value": "5.6% (inactive)"}, {"measurement": "inhibition", "setting": "[2]; cisplatin combo, at 5 µM", "value": 6.61, "unit": "%"}, {"measurement": "inhibition", "setting": "[2]; [17]", "value": 7.28, "unit": "%"}, {"measurement": "inhibition", "setting": "[2]; [18]", "value": 3.61, "unit": "%"}, {"measurement": "inhibition", "setting": "[2]; single agent, at 5 µM", "value": 5.11, "unit": "%"}, {"measurement": "inhibition", "setting": "[3]; BGB IC20 combo, at 0.005 µM", "value": -16.8, "unit": "%"}, {"measurement": "inhibition", "setting": "[3]; BGB IC40 combo, at 0.005 µM", "value": -28.1, "unit": "%"}, {"measurement": "inhibition", "setting": "[3]; BGB IC40 combo, at 0.05 µM", "value": 22.2, "unit": "%"}, {"measurement": "inhibition", "setting": "[3]; at 0.5 µM", "value": "-8.49% (inactive)"}, {"measurement": "inhibition", "setting": "[3]; cisplatin combo, at 0.05 µM", "value": 22.2, "unit": "%"}, {"measurement": "inhibition", "setting": "[3]; cisplatin combo, at 0.5 µM", "value": -55.6, "unit": "%"}, {"measurement": "inhibition", "setting": "[3]; cisplatin combo, at 5 µM", "value": -22.2, "unit": "%"}, {"measurement": "inhibition", "setting": "[3]; measured here: 5 uM single agent, at 5 µM", "value": -22.8, "unit": "%"}, {"measurement": "inhibition", "setting": "[4]; at 0.5 µM", "value": "14.3% (inactive)"}, {"measurement": "inhibition", "setting": "[4]; [16]", "value": 15.9, "unit": "%"}, {"measurement": "inhibition", "setting": "[4]; [19]", "value": 28.4, "unit": "%"}, {"measurement": "inhibition", "setting": "[4]; [20]", "value": 4, "unit": "%"}, {"measurement": "inhibition", "setting": "[5]; at 0.5 µM", "value": "-12.4% (inactive)"}, {"measurement": "inhibition", "setting": "[5]; measured here: with BGB IC20, at 0.5 µM", "value": -26.3, "unit": "%"}, {"measurement": "inhibition", "setting": "[5]; measured here: with BGB IC20, at 5 µM", "value": 9.36, "unit": "%"}, {"measurement": "inhibition", "setting": "[5]; measured here: with cisplatin IC20, at 0.5 µM", "value": -19, "unit": "%"}, {"measurement": "inhibition", "setting": "[5]; measured here: with cisplatin IC20, at 5 µM", "value": 1.54, "unit": "%"}, {"measurement": "inhibition", "setting": "[5]; single agent, at 5 µM", "value": 12, "unit": "%"}, {"measurement": "inhibition", "setting": "[6]; at 0.5 µM", "value": "-3.6% (inactive)"}, {"measurement": "inhibition", "setting": "[6]; measured here: combination with BGB at IC20, at 0.5 µM", "value": -1.76, "unit": "%"}, {"measurement": "inhibition", "setting": "[6]; measured here: combination with cisplatin at IC20, at 0.5 µM", "value": 19.2, "unit": "%"}, {"measurement": "inhibition", "setting": "[7]; at 0.5 µM", "value": "-7.66% (inactive)"}, {"measurement": "inhibition", "setting": "[7]; measured here: combo with BGB at IC20, at 0.5 µM", "value": -6.27, "unit": "%"}, {"measurement": "inhibition", "setting": "[7]; measured here: combo with cisplatin at IC20, at 0.5 µM", "value": -11.7, "unit": "%"}, {"measurement": "inhibition", "setting": "[8]; at 0.5 µM", "value": "-2.68% (inactive)"}, {"measurement": "inhibition", "setting": "[8]; measured here: inhibition with BGB combination, at 0.05 µM", "value": -16.7, "unit": "%"}, {"measurement": "inhibition", "setting": "[8]; measured here: inhibition with cisplatin combination, at 0.05 µM", "value": -7.51, "unit": "%"}, {"measurement": "inhibition", "setting": "[9]; at 0.5 µM", "value": "-22.6% (inactive)"}, {"measurement": "inhibition", "setting": "[9]; [19]", "value": -24.1, "unit": "%"}, {"measurement": "inhibition", "setting": "[9]; [20]", "value": -14.6, "unit": "%"}, {"measurement": "inhibition", "setting": "[10]; at 0.5 µM", "value": "-12.5% (inactive)"}, {"measurement": "inhibition", "setting": "[10]; measured here: BGB combination, at 0.5 µM", "value": -17.5, "unit": "%"}, {"measurement": "inhibition", "setting": "[10]; measured here: BGB combination, at 5 µM", "value": -14.8, "unit": "%"}, {"measurement": "inhibition", "setting": "[10]; measured here: cisplatin combination, at 0.5 µM", "value": -15.7, "unit": "%"}, {"measurement": "inhibition", "setting": "[10]; measured here: cisplatin combination, at 5 µM", "value": -13.9, "unit": "%"}, {"measurement": "inhibition", "setting": "[11]; BGB combination, concentration series, at 5 µM", "value": 18.4, "unit": "%"}, {"measurement": "inhibition", "setting": "[11]; at 0.5 µM", "value": "-4.82% (inactive)"}, {"measurement": "inhibition", "setting": "[11]; cisplatin combination, concentration series, at 5 µM", "value": 27.5, "unit": "%"}, {"measurement": "inhibition", "setting": "[12]; at 0.5 µM", "value": "2.39% (inactive)"}, {"measurement": "inhibition", "setting": "[12]; measured here: combo with BGB IC20, at 0.5 µM", "value": 0.485, "unit": "%"}, {"measurement": "inhibition", "setting": "[12]; measured here: combo with cisplatin IC20, at 0.5 µM", "value": -12, "unit": "%"}, {"measurement": "inhibition", "setting": "[13]; at 0.5 µM", "value": "-17.5% (inactive)"}, {"measurement": "inhibition", "setting": "[13]; cisplatin combination, at 0.5 µM", "value": -35.1, "unit": "%"}, {"measurement": "inhibition", "setting": "[13]; cisplatin combination, at 5 µM", "value": -77.9, "unit": "%"}, {"measurement": "inhibition", "setting": "[13]; measured here: BGB IC40 combination 0.05 uM, at 0.05 µM", "value": 22.6, "unit": "%"}, {"measurement": "inhibition", "setting": "[13]; single agent, at 5 µM", "value": -13.5, "unit": "%"}, {"measurement": "inhibition", "setting": "[14]; at 0.5 µM", "value": "-6.63% (inactive)"}, {"measurement": "inhibition", "setting": "[14]; cisplatin combo, at 5 µM", "value": -19.4, "unit": "%"}, {"measurement": "inhibition", "setting": "[14]; measured here: BGB IC40 combination, at 0.05 µM", "value": -24, "unit": "%"}, {"measurement": "inhibition", "setting": "[14]; [19]", "value": -21.7, "unit": "%"}, {"measurement": "inhibition", "setting": "[14]; single agent, at 5 µM", "value": -13.3, "unit": "%"}, {"measurement": "inhibition", "setting": "[15]; at 0.5 µM", "value": "-21.7% (inactive)"}, {"measurement": "inhibition", "setting": "[15]; [17]", "value": 16.4, "unit": "%"}, {"measurement": "inhibition", "setting": "[15]; [18]", "value": -40.8, "unit": "%"}, {"measurement": "inhibition", "setting": "[15]; single agent, at 0.05 µM", "value": 37.2, "unit": "%"}, {"measurement": "inhibition", "setting": "[15]; single agent, at 5 µM", "value": 10.9, "unit": "%"}]}]}
